Experimental findings from PMC7862700, “An all-to-all approach to the identification of sequence-specific readers for epigenetic DNA modifications on cytosine” are described below.

Holding throughout (assay): DAPPL (digital affinity profiling via proximity ligation, sequencing); 10 mM Tris-HCl pH 7.5, 50 mM NaCl, 1 mM DTT, 4% glycerol, room temperature, 30 min; GST-TFs on glutathione beads, 16-mer random dsDNA library, 0.1% formaldehyde crosslink after washing; high values mean tight binding
Assay [1] addresses T1, FEV (Homo sapiens, UniProt Q99581 1-238).
T1 sequence: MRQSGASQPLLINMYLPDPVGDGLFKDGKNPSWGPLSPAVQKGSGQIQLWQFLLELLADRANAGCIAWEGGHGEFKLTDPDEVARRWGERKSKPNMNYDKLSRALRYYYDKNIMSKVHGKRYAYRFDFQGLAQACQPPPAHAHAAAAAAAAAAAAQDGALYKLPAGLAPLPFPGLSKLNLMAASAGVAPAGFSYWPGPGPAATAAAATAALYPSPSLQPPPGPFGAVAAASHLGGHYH
To be noted: protein: recombinant; tags: N-terminal GST; dsDNA, one strand shown. The essentials: (§1)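 Binding signal is given per hexamer as its read frequency for a factor divided by its frequency in the tag-only sample. GST-fused human transcription factors were expressed in yeast, captured on glutathione beads, barcoded with DNA and pooled with that sample, then incubated with 200 nmole of a 16-mer random double-stranded DNA library in Tris/NaCl/DTT/glycerol buffer for 30 min at room temperature. The pools were then washed, crosslinked, proximity-ligated, amplified by PCR and sequenced on an Illumina NextSeq500.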

Assay [2] has as its target ETV5 (Homo sapiens, UniProt P41161 1-510). Conditions: protein: recombinant; tags: N-terminal GST; dsDNA, one strand shown. The essentials: as §1
Assay [3] has as its target HSF1 (Homo sapiens, UniProt Q00613 1-529). To be noted: protein: recombinant; tags: N-terminal GST; chain copies: 3; dsDNA, one strand shown. The essentials: as §1
In assay [4] the target is ELF4 (Homo sapiens, UniProt Q99607 1-663). Conditions: protein: recombinant; tags: N-terminal GST; dsDNA, one strand shown. The gist of the method: as §1
For assay [5], the target named is T2, ELK4 (Homo sapiens, UniProt P28324-2 1-405).
T2 sequence: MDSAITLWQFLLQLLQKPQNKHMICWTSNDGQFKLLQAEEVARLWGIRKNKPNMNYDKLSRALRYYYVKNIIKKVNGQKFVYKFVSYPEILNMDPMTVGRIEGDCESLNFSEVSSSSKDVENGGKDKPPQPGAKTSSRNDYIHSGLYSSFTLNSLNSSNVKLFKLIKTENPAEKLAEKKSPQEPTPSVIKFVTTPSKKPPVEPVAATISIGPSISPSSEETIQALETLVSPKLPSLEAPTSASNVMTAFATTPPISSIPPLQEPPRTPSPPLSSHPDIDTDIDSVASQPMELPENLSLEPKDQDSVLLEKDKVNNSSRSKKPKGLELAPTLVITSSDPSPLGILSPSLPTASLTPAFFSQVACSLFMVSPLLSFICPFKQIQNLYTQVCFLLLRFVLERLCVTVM
Conditions: protein: recombinant; tags: N-terminal GST; dsDNA, one strand shown. The essentials: as §1

The target in assay [6] is T3, ETV2 (Homo sapiens, UniProt O00321 1-342).
T3 sequence: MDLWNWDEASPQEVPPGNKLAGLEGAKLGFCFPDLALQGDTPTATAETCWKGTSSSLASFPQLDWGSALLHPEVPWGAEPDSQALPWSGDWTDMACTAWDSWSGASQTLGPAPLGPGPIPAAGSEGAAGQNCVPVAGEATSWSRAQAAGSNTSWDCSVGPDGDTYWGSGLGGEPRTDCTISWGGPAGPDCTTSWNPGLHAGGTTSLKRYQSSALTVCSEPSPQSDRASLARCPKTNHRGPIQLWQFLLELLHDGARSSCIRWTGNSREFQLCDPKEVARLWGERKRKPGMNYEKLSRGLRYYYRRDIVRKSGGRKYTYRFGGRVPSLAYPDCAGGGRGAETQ
To be noted: protein: recombinant; tags: N-terminal GST; dsDNA, one strand shown. The essentials:
as §1

Assay [7] concerns the target T4, ELF3 (Homo sapiens, UniProt P78545 1-371).
T4 sequence: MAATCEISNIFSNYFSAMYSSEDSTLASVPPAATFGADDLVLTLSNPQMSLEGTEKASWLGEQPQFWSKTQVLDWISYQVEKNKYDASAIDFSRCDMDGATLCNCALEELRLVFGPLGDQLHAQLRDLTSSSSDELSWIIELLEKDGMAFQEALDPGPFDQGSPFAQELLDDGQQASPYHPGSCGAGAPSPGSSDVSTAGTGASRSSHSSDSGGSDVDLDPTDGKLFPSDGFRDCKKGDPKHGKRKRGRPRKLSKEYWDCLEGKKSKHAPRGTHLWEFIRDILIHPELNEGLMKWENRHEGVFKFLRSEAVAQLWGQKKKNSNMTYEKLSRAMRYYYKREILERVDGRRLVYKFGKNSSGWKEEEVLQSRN
Conditions: protein: recombinant; tags: N-terminal GST; dsDNA, one strand shown. The essentials:
as §1

Assay [8] has as its target CRX (Homo sapiens, UniProt O43186 1-299). To be noted: protein: recombinant; tags: N-terminal GST; dsDNA, one strand shown. The gist of the method:
as §1

Assay [9] deals with ETV1 (Homo sapiens, UniProt P50549 1-477). Conditions: protein: recombinant; tags: N-terminal GST; dsDNA, one strand shown. The gist of the method: as §1
ETV1, sequence (P50549 whole entry): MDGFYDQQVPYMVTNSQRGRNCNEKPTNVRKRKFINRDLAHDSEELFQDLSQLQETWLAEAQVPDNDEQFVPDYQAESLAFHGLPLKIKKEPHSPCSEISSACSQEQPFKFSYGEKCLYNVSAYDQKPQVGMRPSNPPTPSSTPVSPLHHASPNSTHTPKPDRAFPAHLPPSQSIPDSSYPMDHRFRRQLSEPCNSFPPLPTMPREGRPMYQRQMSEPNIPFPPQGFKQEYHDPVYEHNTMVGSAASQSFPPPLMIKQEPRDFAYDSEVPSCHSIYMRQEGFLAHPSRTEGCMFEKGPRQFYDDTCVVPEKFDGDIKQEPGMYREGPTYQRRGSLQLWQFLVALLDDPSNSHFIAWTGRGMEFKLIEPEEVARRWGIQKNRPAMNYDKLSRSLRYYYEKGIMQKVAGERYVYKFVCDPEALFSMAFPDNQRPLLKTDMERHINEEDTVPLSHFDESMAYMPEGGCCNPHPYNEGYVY

CRX, sequence (O43186 whole entry): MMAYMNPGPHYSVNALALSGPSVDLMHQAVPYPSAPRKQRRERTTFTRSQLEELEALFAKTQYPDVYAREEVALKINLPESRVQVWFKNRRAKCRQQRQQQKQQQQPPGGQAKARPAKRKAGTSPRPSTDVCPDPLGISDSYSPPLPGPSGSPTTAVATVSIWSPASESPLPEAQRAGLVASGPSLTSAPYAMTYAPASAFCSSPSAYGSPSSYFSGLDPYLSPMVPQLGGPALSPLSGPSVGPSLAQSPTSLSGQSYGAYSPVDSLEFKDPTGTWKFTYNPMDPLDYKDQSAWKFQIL
ELF4, sequence (Q99607 whole entry): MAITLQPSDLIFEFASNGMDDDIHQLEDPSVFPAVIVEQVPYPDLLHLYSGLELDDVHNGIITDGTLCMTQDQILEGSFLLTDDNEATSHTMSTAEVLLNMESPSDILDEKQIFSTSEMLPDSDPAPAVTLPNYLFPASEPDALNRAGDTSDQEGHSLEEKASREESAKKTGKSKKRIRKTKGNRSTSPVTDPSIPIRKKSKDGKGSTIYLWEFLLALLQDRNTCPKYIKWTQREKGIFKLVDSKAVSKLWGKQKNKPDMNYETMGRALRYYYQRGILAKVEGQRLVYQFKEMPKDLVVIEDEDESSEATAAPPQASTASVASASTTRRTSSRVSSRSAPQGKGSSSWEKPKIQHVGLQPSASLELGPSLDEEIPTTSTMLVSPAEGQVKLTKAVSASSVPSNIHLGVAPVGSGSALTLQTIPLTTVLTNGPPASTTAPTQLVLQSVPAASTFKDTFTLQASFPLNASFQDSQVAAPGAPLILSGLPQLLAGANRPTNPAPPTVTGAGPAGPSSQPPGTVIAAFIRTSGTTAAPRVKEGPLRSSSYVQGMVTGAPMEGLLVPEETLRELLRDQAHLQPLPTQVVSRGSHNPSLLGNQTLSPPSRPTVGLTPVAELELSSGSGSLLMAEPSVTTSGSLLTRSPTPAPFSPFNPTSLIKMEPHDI
ETV5, sequence (P41161 whole entry): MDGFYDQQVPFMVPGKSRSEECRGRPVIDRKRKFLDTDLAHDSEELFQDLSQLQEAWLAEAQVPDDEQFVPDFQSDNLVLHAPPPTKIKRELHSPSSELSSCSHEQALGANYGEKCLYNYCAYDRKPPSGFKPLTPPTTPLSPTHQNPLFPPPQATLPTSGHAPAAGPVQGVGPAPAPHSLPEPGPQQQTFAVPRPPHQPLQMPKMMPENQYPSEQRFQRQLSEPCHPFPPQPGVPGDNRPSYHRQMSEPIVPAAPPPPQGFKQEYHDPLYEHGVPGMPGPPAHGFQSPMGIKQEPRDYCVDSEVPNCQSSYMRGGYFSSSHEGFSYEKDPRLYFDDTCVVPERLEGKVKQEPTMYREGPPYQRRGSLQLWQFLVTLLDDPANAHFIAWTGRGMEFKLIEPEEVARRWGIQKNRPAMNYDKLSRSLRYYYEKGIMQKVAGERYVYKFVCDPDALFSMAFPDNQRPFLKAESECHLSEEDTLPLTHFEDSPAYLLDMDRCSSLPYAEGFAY
HSF1, sequence (Q00613 whole entry): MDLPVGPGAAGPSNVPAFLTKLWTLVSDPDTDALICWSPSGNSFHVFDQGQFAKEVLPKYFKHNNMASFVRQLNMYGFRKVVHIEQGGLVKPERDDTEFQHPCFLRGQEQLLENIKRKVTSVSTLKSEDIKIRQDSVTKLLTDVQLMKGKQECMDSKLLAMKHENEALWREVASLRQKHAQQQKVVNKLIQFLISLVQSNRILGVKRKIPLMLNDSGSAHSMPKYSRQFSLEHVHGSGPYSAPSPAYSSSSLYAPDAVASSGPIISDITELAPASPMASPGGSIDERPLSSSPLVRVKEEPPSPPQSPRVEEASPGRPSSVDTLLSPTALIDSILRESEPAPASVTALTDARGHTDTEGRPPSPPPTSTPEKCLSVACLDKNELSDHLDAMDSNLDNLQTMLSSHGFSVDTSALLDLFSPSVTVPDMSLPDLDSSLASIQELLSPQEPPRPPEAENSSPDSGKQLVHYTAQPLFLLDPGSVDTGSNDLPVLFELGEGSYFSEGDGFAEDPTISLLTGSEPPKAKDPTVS

AAGCTC: the binding signal is 1.14 fold enrichment (6-mer frequency, TF over GST control) in assay [1]; 1.16 fold enrichment (6-mer frequency, TF over GST control) in [2]; 1.42 fold enrichment (6-mer frequency, TF over GST control) in [3]; 1.21 fold enrichment (6-mer frequency, TF over GST control) in assay [4]; 1.2 fold enrichment (6-mer frequency, TF over GST control) in assay [5]; 1.15 fold enrichment (6-mer frequency, TF over GST control) in assay [6]. Further, the binding signal is 1.2 fold enrichment (6-mer frequency, TF over GST control) in [7]; 1.68 fold enrichment (6-mer frequency, TF over GST control) in assay [8]; 1.22 fold enrichment (6-mer frequency, TF over GST control) in assay [9].

With GTAATC, the binding signal in assay [1] is 1.1 fold enrichment (6-mer frequency, TF over GST control); in [2], 1.22 fold enrichment (6-mer frequency, TF over GST control); in assay [3] it was 1.92 fold enrichment (6-mer frequency, TF over GST control); in assay [4], 1.14 fold enrichment (6-mer frequency, TF over GST control); in assay [5], 1.16 fold enrichment (6-mer frequency, TF over GST control); in [6], 1.11 fold enrichment (6-mer frequency, TF over GST control). The binding signal in assay [7] was 1.21 fold enrichment (6-mer frequency, TF over GST control); in [8] it was 3.14 fold enrichment (6-mer frequency, TF over GST control); in assay [9] it was 1.02 fold enrichment (6-mer frequency, TF over GST control).

For TAAAGA, the binding signal is 1.09 fold enrichment (6-mer frequency, TF over GST control) in assay [1]; 1.07 fold enrichment (6-mer frequency, TF over GST control) in assay [2]; 1.56 fold enrichment (6-mer frequency, TF over GST control) in [3]; 1.07 fold enrichment (6-mer frequency, TF over GST control) in assay [4]; 1.11 fold enrichment (6-mer frequency, TF over GST control) in assay [5]; 1.13 fold enrichment (6-mer frequency, TF over GST control) in [6]. Further, the binding signal in [7] is 1.2 fold enrichment (6-mer frequency, TF over GST control); in assay [8], 1.85 fold enrichment (6-mer frequency, TF over GST control); in [9] it was 1.11 fold enrichment (6-mer frequency, TF over GST control).

On to AAAGCT, for which the binding signal in assay [1] was 1.1 fold enrichment (6-mer frequency, TF over GST control); in assay [2], 1.08 fold enrichment (6-mer frequency, TF over GST control); in assay [3], 1.32 fold enrichment (6-mer frequency, TF over GST control); in assay [4] it was 1.06 fold enrichment (6-mer frequency, TF over GST control); in [5] it was 1.13 fold enrichment (6-mer frequency, TF over GST control); in assay [6], 1.01 fold enrichment (6-mer frequency, TF over GST control). The binding signal in assay [7] was 1.2 fold enrichment (6-mer frequency, TF over GST control); in [8], 1.64 fold enrichment (6-mer frequency, TF over GST control); in assay [9] it was 1.06 fold enrichment (6-mer frequency, TF over GST control).

AGGTAT: the binding signal in [2] is 1.02 fold enrichment (6-mer frequency, TF over GST control); in assay [3], 1.07 fold enrichment (6-mer frequency, TF over GST control); in assay [4], 1.02 fold enrichment (6-mer frequency, TF over GST control); in assay [5], 1.03 fold enrichment (6-mer frequency, TF over GST control); in assay [6] it was 1.03 fold enrichment (6-mer frequency, TF over GST control); in assay [7], 1.12 fold enrichment (6-mer frequency, TF over GST control). In addition, the binding signal in assay [8] is 1.05 fold enrichment (6-mer frequency, TF over GST control); in [9], 1.02 fold enrichment (6-mer frequency, TF over GST control).

Consider AATCCA, for which the binding signal in assay [1] was 1.11 fold enrichment (6-mer frequency, TF over GST control); in assay [2] it was 1.07 fold enrichment (6-mer frequency, TF over GST control); in assay [3], 1.78 fold enrichment (6-mer frequency, TF over GST control); in assay [4], 1.12 fold enrichment (6-mer frequency, TF over GST control); in assay [5], 1.18 fold enrichment (6-mer frequency, TF over GST control); in assay [6], 1.03 fold enrichment (6-mer frequency, TF over GST control). In addition, the binding signal was 1.1 fold enrichment (6-mer frequency, TF over GST control) in assay [7]; 2.33 fold enrichment (6-mer frequency, TF over GST control) in assay [8]; 1.12 fold enrichment (6-mer frequency, TF over GST control) in [9].

As for GTTTAC, the binding signal in assay [1] was 1.11 fold enrichment (6-mer frequency, TF over GST control); in assay [2], 1.1 fold enrichment (6-mer frequency, TF over GST control); in [3], 1 fold enrichment (6-mer frequency, TF over GST control); in assay [4] it was 1.12 fold enrichment (6-mer frequency, TF over GST control); in assay [5] it was 1.32 fold enrichment (6-mer frequency, TF over GST control); in assay [6], 1.11 fold enrichment (6-mer frequency, TF over GST control). In addition, the binding signal in [7] was 1.28 fold enrichment (6-mer frequency, TF over GST control); in assay [8], 1.01 fold enrichment (6-mer frequency, TF over GST control); in assay [9], 1.17 fold enrichment (6-mer frequency, TF over GST control).
